The record followed here is PubChem BioAssay (EPA / NIEHS).

Active and inactive are the calls of the source. Rule for the calls: active = hit-call score of the fitted dose curve at least 0.9, where 1 is the maximum; inactive = score below 0.9.

This experiment deals with Hypoxia-inducible factor 1-alpha (Homo sapiens) (UniProt Q16665). Briefly: ATG_HIF1a_CIS: Attagene CIS-FACTORIAL HepG2 Assay for human Hypoxia Inducible Factor 1 (HIF1A) (AID 2282951). As to conditions: HepG2 Attagene cis-factorial HIF1a reporter transcription; actives raise or lower the signal. How it is done: ATG_CIS is a cell-based, multiplexed-readout assay that uses HepG2, a human liver cell line, with measurements taken at 24 hours after chemical dosing in a 24-well plate.ATG_HIF1a_CIS is one of 52 assay component(s) measured or calculated from the ATG_CIS assay. It is designed to make measurements of mRNA induction, a form of inducible reporter, as detected with fluorescence intensity signals by Reverse transcription polymerase chain reaction (RT-PCR) and Capillary electrophoresis technology.Data from the assay component ATG_HIF1a_CIS was analyzed into 1 assay endpoint. This assay endpoint, ATG_HIF1a_CIS, was analyzed with bidirectional fitting relative to DMSO as the negative control and baseline of activity. Using a type of inducible reporter, measures of mRNA for gain or loss-of-signal activity can be used to understand the reporter gene at the transcription factor-level as they relate to the gene HIF1A. Furthermore, this assay endpoint can be referred to as a primary readout, because this assay has produced multiple assay endpoints where this one serves a reporter gene function. To generalize the intended target to other relatable targets, this assay endpoint is annotated to the dna binding intended target family, where the subfamily is basic helix-loop-helix protein.
Hypoxia-inducible factor 1-alpha (Homo sapiens), sequence (Q16665 whole entry, looked up): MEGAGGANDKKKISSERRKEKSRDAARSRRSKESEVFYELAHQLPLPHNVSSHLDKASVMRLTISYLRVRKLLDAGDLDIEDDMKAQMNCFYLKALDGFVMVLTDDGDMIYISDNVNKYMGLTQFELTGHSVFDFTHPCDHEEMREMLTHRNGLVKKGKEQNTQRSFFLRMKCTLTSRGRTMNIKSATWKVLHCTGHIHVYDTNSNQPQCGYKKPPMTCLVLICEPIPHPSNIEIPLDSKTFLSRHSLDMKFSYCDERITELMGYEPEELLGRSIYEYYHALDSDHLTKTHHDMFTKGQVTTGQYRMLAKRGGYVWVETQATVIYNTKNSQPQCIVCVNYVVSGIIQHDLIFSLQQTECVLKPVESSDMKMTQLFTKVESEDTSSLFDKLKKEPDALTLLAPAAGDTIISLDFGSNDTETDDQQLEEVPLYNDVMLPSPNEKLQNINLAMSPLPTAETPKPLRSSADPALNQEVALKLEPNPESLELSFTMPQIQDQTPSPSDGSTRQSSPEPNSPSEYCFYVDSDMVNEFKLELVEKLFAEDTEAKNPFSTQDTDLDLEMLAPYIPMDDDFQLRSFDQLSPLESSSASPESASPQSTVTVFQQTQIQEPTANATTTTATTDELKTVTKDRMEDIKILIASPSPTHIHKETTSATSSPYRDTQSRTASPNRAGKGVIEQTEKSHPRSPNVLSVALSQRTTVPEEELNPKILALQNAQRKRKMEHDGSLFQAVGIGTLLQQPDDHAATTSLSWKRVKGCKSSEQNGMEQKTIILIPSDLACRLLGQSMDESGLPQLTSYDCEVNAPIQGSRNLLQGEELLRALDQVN
Human liver HepG2 cells are transiently transfected with multiple reporter transcription units (MRTUs) in 6-well plates using FuGene 6 reagent (Roche; 3 ml FuGene/1 mg DNA). The MRTU constructs are regulated by a cis-regulating element (promoter). […] A major difference between the CIS and TRANS system is that in CIS activities of endogenous TFs are measured, whereas the TRANS assay evaluates changes in activities of exogenous, chimeric NR-Gal4 proteins. […] At the end of 24 hour incubation, total RNA was isolated using TriZol reagent (Invitrogen). The isolated RNA is then reverse-transcribed using oligo(dT) primer and Mo-MLV reverse transcriptase (Invitrogen) with DNAse I (Ambion) treatment for 30 min. The one-tenth of the produced cDNA was amplified by PCR using Taq DNA polymerase (Invitrogen) and two reporter sequence-specific primers. The PCR products were fluorescently labeled by primer extension with 6-arboxyfluorescein (6-FAM) 5'-labeled reporter sequence-specific primer (2 min at 95 C, 20 s at 68 C and 10 min at 72 C) and these products were digested with 5U of HpaI (New England Biolabs) for 2h at 37 C. The fragments were purified using Qiaquick PCR columns (Qiagen), analyzed on an ABI 3130xL genetic analyzer (Applied Biosystems) with peak positions identified by using a set of X-rhodamine (ROX)-labeled MapMarker1000 molecular weight standards (BioVentures). The raw capillary electrophoresis data was processed using Attagraph software (Attagene).
`Oc1cccc2ccccc12`: the outcome was inactive. Same read-out and setting: for `CC(C)CC(=O)CC(C)C` the value was “inactive”; for `CC(=O)c1nccs1`, “inactive”; for `Brc1ccc(Oc2ccc(Br)cc2)cc1`, “inactive”. Turning to `c1ccc2c(c1)Oc1ccccc1S2`, the molecule was classed as inactive.

Take `O=C(O)c1ccccc1C(=O)O`: the outcome was inactive. As to `CC/C=C\CCCCCO`, the molecule was classed as inactive. With `CN1CCCC1`, the call was inactive. Take `[O-][n+]1ccc(Cl)cc1`: the molecule was classed as inactive.

Take `Cc1cc(C)c(S(=O)(=O)O)cc1N=Nc1cc(S(=O)(=O)O)c2ccccc2c1O`: the call was inactive. Take `CCC(C)NC(N)=O` (stereo not given): the molecule was classed as inactive. Still for that read-out and setting: for `CCOc1ccc2c(c1)C(C)CC(C)(C)N2` (stereo not given) the value was “inactive”; for `O=C1NC(=O)[C@@H]2CC=CC[C@H]12`, “inactive”; for `CCCCn1cc[n+](C)c1`, “inactive”. For the molecule `COC(=O)/C=C\C(=O)OC`, the molecule was called inactive. For `COc1cccc(OC)c1C(=O)O`, the result was inactive. For the molecule `CCCCCCC(O)CCCCCCCCCCC(=O)OC` (stereo not given), the call was inactive. For the molecule `O=C1NC(=O)C2CC=CCC12` (stereo not given), the result was inactive.

As for `CC(C)CC(=O)O`, the outcome was inactive. Take `CCCCC(CC)COC(=O)CS` (stereo not given): the result was inactive.

In the case of `O=C(OCc1ccccc1)c1ccccc1`, the AC50 is 175 µM (active).

Regarding `C=CN1CCCCCC1=O`, the result was inactive. Same read-out and setting: to `CCCC[N+]1(C)CCCC1` belongs “inactive”; to `O=C(O)/C=C/C(=O)O`, “inactive”.

Take `CN(C)c1ccc(C(c2ccccc2)c2ccc(N(C)C)cc2)cc1`: the molecule was classed as inactive.

For `O=[N+]([O-])c1ccc2nc[nH]c2c1`, the outcome was inactive.

As to `CCCCCC1CCCC(=O)O1` (stereo not given), the call was inactive. Take `O=C1CCCCCCCCCCCCCC1`: the molecule was called inactive.

Consider `COc1ccc2ccccc2c1`, for which the molecule was called inactive. Turning to `CC(=O)OC(C)(C)Cc1ccccc1`, the outcome was inactive. For `CC[N+](CC)(CC(=O)Nc1c(C)cccc1C)Cc1ccccc1` (tested in a mixture with another compound), the molecule was called inactive. Take `CCC(C)(CCC(C)C)C(=O)O` (stereo not given): the molecule was called inactive. Regarding `F[B-](F)(F)F`, the molecule was called inactive.

Consider `O=C(O)c1cc(Cl)cc(Cl)c1O`, for which the molecule was classed as inactive. In the case of `O=[N+]([O-])c1ccccc1C(F)(F)F`, the AC50 was 48.9 µM (active). In the case of `CCOC(=O)CC(=O)OCC`, the result was inactive. In the case of `CCCOCCC`, the molecule was called inactive.

Regarding `Cc1cc(O)cc(C)c1Cl`, the AC50 is 48.4 µM (active). With `CO[Si](CCCNCCN)(OC)OC`, the molecule was called inactive. `Oc1ccc(Oc2ccccc2)cc1`: the outcome was inactive.

One may read the AC50 as the concentration at which the activity in the assay is half-maximal.
